# Experimental data published in PubChem BioAssay (Tox21).
# Unmarked numbers belong to inactive results. Records with an inconclusive call do not appear. Where a call stands in place of a potency, no number is given. Calls of active or inactive are those of the source. Unless noted, calls follow the shape of the dose curve; as a rule, active = well fitted curve in the direction sought with a large enough effect in the repeat runs; inconclusive = weak or mixed curves; inactive = no such curve, though single readings can be large; an effect the other way counts as inactive or inconclusive.
# Columns and labels:
# [1] = qHTS assay to identify small molecule antagonists of the estrogen related receptor (ERR) signaling pathway from Tox21 library - cell viability counter screen (AID 1224834); also: nearly all actives have a fitted effect of over 30% in size; also: potency is read from the fitted curve at half-maximal effect
# Outline: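 Seeded ERR cells were rested 6 h at 37 C/5% CO2 before compounds, positive and negative controls or DMSO were added. Incubation continued for 17.5 h, and viability was then quantified by CellTiter-Fluor fluorescence.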
# [2] = target: Luciferin 4-monooxygenase (Photinus pyralis) (UniProt P08659); test: qHTS assay to identify small molecule inhibitors of firefly luciferase (AID 1224835); also: nearly all actives have a fitted effect of over 25% in size; also: potency is read from the fitted curve at half-maximal effect
# Outline: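 Inhibition of purified Photinus luciferase is measured by luminescence. Substrate levels (D-luciferin, ATP) sit at their KM values. Each compound is tested in a concentration series.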
# [3] = qHTS assay to identify small molecule agonists of the constitutive androstane receptor (CAR) signaling pathway - cell viability counter screen (AID 1224836); also: nearly all actives have a fitted effect of over 45% in size; also: potency is read from the fitted curve at half-maximal effect
# Outline: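 Fluorescence from CellTiter-Fluor indicates live cells after 23 h exposure. The human hepatoma line expresses hCAR and a CYP2B6-2.2kb reporter. Incubation medium contains 0.75 uM PK11195 (final).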
# [4] = qHTS assay to identify small molecule antagonists of the constitutive androstane receptor (CAR) signaling pathway - cell viability counter screen (AID 1224837); also: nearly all actives have a fitted effect of over 45% in size; also: potency is read from the fitted curve at half-maximal effect
# Outline: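 To flag cytotoxic false antagonists, HepG2 hCAR/CYP2B6-2.2kb cells were treated 23 hr with 15-concentration compound series and 50 nM CITCO at 37 C/5% CO2; CellTiter-Fluor fluorescence was the measured end point.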
# [5] = target: Nuclear receptor subfamily 1 group I member 3 (Homo sapiens) (UniProt Q14994); test: qHTS assay to identify small molecule agonists of the constitutive androstane receptor (CAR) signaling pathway (AID 1224839); also: nearly all actives have a fitted effect of over 15% in size; also: potency is read from the fitted curve at half-maximal effect;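 as to activation: HepG2 cells stably carrying human CAR and a CYP2B6 luciferase reporter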
# Outline: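 Stable hCAR/CYP2B6-2.2kb HepG2 line in DMEM with 10% FBS; compounds (15 concentrations) and 0.75 uM PK11195 final, 24 h at 37 C/5% CO2, then ONE-Glo luminescence after 30 min.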
# [6] = qHTS assay to identify small molecule antagonists of the estrogen related receptor signaling pathway with the pleiotropic PPARgamma coactivator (PGC) from Tox21 10K library - cell viability counter screen (AID 1224840; active = well fitted cell-killing curve with a large enough effect in the repeat runs, not every such curve was filed as active; also: nearly all actives have a fitted effect of over 40% in size; also: potency is read from the fitted curve at half-maximal effect)
# Outline: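 Seeded PGC/ERR cells (2,000/well, 6 h, 37 C/5% CO2) get compound by pin tool; 17.5 h incubation at 37 C; CellTiter-Fluor added, 30 min, fluorescence measured.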
# [7] = qHTS assay to identify small molecule antagonists of the estrogen related receptor signaling pathway with the pleiotropic PPARgamma coactivator (PGC) from Tox21 10K library (AID 1224841; call rule not given here; also: actives are mostly falling curves and most rising ones were filed inactive; nearly all actives have a fitted effect of over 50% in size; also: potency is read from the fitted curve at half-maximal effect)
# Outline: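 Test chemicals dissolved in DMSO were applied to pre-incubated (6 h) PGC/ERR cells at 2,000 cells/well for an 18 h, 37 C treatment; reporter luminescence was then read using One-Glo.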
# [8] = qHTS assay to identify small molecule agonists of the estrogen related receptor signaling pathway with the pleiotropic PPARgamma coactivator (PGC) from Tox21 10K library (AID 1224842); also: nearly all actives have a fitted effect of over 15% in size
# Outline: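 Luminescence from One-Glo (30 min, room temperature) measured after PGC/ERR cells had 18 h at 37 C with pinned compound (23 nL in DMSO). Cells had been seeded at 2,000 per well and pre-incubated 6 h.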
# [9] = qHTS assay to identify small molecule agonists of the hypoxia (HIF-1) signaling pathway - cell viability counter screen (AID 1224844; calls by dose curve; also: nearly all actives have a fitted effect of over 50% in size; also: potency is read from the fitted curve at half-maximal effect)
# Outline: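 HRE-bla ME-180; 0.5% dFBS; cpd 17 h, 37C, 5% CO2; CellTiter-Glo lum., 30 min RT, post-FRET read, same wells.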
# [10] = qHTS assay to identify small molecule agonists of the hypoxia (HIF-1) signaling pathway (AID 1224846; active = well fitted activation curve with a large enough effect in the signal ratio in the repeat runs, not every such curve was filed as active; the % refers to the signal ratio)
# Outline: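 Reporter induction in HRE-bla ME-180 cells is taken as agonism: cells sit 5 hrs after plating, receive compounds or DMSO only, incubate 17 hrs at 37C under 5% CO2, and are loaded with CCF4-AM for beta-lactamase FRET measurement.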
# [11] = qHTS assay to identify small molecule agonists of H2AX - cell viability counter screen (AID 1224847; calls by dose curve; also: nearly all actives have a fitted effect of over 30% in size; also: potency is read from the fitted curve at half-maximal effect)
# Outline: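 Viability of CHO-K1 (wild type) cells after 3 hr compound exposure was measured by CellTiter-Glo luminescence.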
# [12] = qHTS assay to identify small molecule antagonists of the estrogen related receptor (ERR) signaling pathway from Tox21 library (AID 1224848); also: potency is read from the fitted curve at half-maximal effect; nearly all actives have a fitted effect of over 50% in size
# Outline: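 ERR cell line, 2,000 cells/well. 6 h settle, then compound (DMSO) added; 18 h at 37 C; ONE-Glo luminescence after 30 min RT.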
# [13] = qHTS assay to identify small molecule agonists of the estrogen related receptor (ERR) signaling pathway from Tox21 library (AID 1224849; calls by dose curve; also: nearly all actives have a fitted effect of over 15% in size); details: ERR reporter cell line, ONE-Glo luciferase, 18 h; at 92.4 µM (top of the series) unless noted
# Outline: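 Tox21 compounds tested for ERR agonism in an NTP reporter cell line: 18 h treatment at 37 C, then ONE-Glo luminescence.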
# [14] = qHTS RealTime-Glo MT Cell Viability Assay in HepG2 cells - 24 hour (AID 1224867); also: nearly all actives have a fitted effect of over 50% in size; also: potency is read from the fitted curve at half-maximal effect
# Outline: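 Real-time, nonlytic viability: 600 HepG2 cells/well mixed with NanoLuc enzyme plus prosubstrate; 5 h settle, compound (DMSO) added by pintool; luminescence monitored over 40 h at 37 C.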
# [15] = qHTS RealTime-Glo MT Cell Viability Assay in HepG2 cells - 40 hour (AID 1224870); also: nearly all actives have a fitted effect of over 50% in size; also: potency is read from the fitted curve at half-maximal effect
# Outline: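 Real-time viability: cells seeded at 600 per well together with NanoLuc and cell-permeant prosubstrate, compounds added after 5 h incubation. Luminescence tracked at 0, 8, 16, 24, 32 and 40 h of exposure.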
# [16] = target: Thyrotropin receptor (Homo sapiens) (UniProt P16473); test: qHTS assay to identify small molecule agonists of the thyroid stimulating hormone receptor (TSHR) signaling pathway (AID 1224843; calls by dose curve; also: nearly all actives have a fitted effect of over 45% in size)
# Outline: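 A cell-based cAMP HTRF format was run in TSHR-transfected HEK293 cells, 800 per well. Treatment: 30 min, room temperature. Detection: 1 h with labelled cAMP and anti-cAMP cryptate. Concentration-response over 15 points, three replicates.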
# [17] = qHTS assay to identify small molecule agonists of H2AX (AID 1224845; active = well fitted activation curve with a large enough effect in the signal ratio in the repeat runs, not every such curve was filed as active; the % refers to the signal ratio)
# Outline: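 Phospho-H2AX Ser139 measured by HTRF (ex 320 nm; em 665 and 620 nm) after 24 hr antibody incubation. Compounds, 15 concentrations, 0.76% DMSO, were applied to CHO-K1 cells for 3hr at 37C before lysis.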
# [18] = qHTS RealTime-Glo MT Cell Viability Assay in HEK293 cells - 32 hour (AID 1224868)
# Outline: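 Cells + reagent dispensed (600 cells/well, HEK293) → 5 h at 37 C/5% CO2 → 23 nL compound in DMSO pinned → 40 h at 37 C → luminescence read at 0, 8, 16, 24, 32, 40 h.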
# [19] = A CellTox Green Cytotoxicity Assay to monitor cytotoxicity in HEK293 cells - 0 hour (AID 1224869); also: nearly all actives have a fitted effect of over 50% in size
# Outline: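 Tox21 screen in HEK293: membrane-impermeant cyanine dye fluoresces on binding dead-cell DNA; compound pinned 5 h post-seeding, plates held at 37 C, signal read repeatedly through 40 h.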
# [20] = target: Nuclear receptor subfamily 1 group I member 3 (Homo sapiens) (UniProt Q14994); test: qHTS assay to identify small molecule antagonists of the constitutive androstane receptor (CAR) signaling pathway (AID 1224838);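 also: HepG2 cells stably expressing hCAR with CYP2B6 luciferase reporter stimulated by CITCO; nearly all actives have a fitted effect of over 40% in size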
# Outline: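 Human hepatoma HepG2 cells expressing hCAR and a CYP2B6 promoter (2.2 kb) luciferase construct; compound titration (15 points) with 50 nM CITCO final, 24 h at 37 C/5% CO2; luminescence via ONE-Glo after 30 min at room temperature.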
# Chain of Nuclear receptor subfamily 1 group I member 3 (Homo sapiens) (Q14994 whole entry, looked up): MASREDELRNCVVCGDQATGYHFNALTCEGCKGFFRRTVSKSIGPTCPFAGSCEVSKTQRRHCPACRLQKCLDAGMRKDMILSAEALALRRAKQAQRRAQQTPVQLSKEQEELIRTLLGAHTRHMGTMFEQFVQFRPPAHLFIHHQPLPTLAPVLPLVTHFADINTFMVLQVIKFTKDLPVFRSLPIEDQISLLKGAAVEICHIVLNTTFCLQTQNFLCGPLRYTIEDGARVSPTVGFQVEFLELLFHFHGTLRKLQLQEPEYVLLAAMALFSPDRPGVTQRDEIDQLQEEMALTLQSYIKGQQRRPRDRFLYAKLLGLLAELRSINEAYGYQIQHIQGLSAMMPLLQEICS
# Chain of Luciferin 4-monooxygenase (Photinus pyralis) (P08659 whole entry, looked up): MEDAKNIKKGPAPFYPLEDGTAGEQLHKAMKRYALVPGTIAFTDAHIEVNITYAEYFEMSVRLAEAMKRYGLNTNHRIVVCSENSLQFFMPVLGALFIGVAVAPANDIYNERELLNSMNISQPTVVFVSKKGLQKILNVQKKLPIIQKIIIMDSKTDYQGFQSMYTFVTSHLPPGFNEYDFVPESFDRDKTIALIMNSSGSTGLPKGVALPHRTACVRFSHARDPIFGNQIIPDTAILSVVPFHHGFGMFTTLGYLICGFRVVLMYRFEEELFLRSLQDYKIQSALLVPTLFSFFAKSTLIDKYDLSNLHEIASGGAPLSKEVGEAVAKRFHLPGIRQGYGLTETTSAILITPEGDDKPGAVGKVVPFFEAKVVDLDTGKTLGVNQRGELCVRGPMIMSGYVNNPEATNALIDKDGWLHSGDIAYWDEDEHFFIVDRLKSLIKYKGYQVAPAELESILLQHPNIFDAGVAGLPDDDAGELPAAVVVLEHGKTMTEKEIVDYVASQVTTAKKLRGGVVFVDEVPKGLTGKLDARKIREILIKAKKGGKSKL
# Chain of Thyrotropin receptor (Homo sapiens) (P16473 whole entry, looked up): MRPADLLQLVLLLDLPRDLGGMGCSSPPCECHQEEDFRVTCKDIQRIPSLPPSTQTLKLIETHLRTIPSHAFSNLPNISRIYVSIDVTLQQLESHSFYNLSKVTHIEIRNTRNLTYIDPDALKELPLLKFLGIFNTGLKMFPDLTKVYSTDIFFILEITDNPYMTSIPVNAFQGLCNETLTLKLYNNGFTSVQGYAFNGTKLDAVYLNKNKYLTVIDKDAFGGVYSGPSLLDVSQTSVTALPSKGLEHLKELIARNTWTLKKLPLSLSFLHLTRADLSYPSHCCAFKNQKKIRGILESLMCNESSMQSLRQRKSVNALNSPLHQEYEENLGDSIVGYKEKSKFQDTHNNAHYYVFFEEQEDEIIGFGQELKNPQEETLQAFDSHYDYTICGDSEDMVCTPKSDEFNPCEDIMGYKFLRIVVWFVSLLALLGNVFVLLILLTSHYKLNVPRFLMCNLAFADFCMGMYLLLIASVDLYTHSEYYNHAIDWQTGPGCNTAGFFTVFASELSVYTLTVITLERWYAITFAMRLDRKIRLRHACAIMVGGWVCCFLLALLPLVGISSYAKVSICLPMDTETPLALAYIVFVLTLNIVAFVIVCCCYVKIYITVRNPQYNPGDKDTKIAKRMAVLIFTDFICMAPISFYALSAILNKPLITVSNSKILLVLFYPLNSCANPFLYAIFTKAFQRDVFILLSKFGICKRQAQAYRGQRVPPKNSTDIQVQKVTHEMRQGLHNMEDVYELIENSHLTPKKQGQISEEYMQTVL
SMILES,Potency [1],Potency [2],Potency [3],Potency [4],Potency [5],Potency [6],Potency [7],Potency [8],Potency [9],outcome [10],Potency [11],Potency [12],"activity change, positive = activation [13]",Potency [14],Potency [15],Potency [16],Potency [17],Potency [18],Potency [19],Potency [20]
Cc1cc2nc3ccc(=[N+](C)C)cc-3sc2cc1N,2.66 µM (active),9.77 µM (active),21.1 µM (active),10.6 µM (active),8.41 µM (active),13.3 µM (active),2.66 µM (active),inactive,5.35 µM (active),inactive,24.7 µM (active),0.531 µM (active),-65.1% [at 42.5 µM],16.9 µM (active),21.3 µM (active),,,,,
C[C@]12CCC(=O)C=C1C=C[C@@H]1[C@@H]2CC[C@@]2(C)[C@H]1CC[C@@]21CCC(=O)O1,inactive,inactive,inactive,inactive,inactive,inactive,inactive,inactive,inactive,,inactive,,-28.3% [at 42.5 µM],inactive,inactive,inactive,inactive,inactive,inactive,
CCOC(=O)/C=C/C(=O)O,inactive,inactive,inactive,inactive,,inactive,,,inactive,inactive,inactive,,,inactive,inactive,inactive,inactive,inactive,inactive,inactive
